Our source for the cross-linked residues values is PMC12350791.

What all share (experiment): cross-linking mass spectrometry
Common to all, as to conditions: DSBSO, in cells or nuclear extract, not told apart

For assay [1], the target named is MYH9 (UniProt P35579).
Assay [2] has as its target MYO9B (UniProt Q13459).
Assay [3] deals with NAP1L4 (UniProt Q99733).
The target in assay [4] is NCAPD2 (UniProt Q15021).
In assay [5] the target is NCBP1 (UniProt Q09161).
Assay [6] deals with NDUFA5 (UniProt Q16718).
The target of assay [7] is NDUFA6 (UniProt P56556).
For assay [8], the target named is NDUFAF4 (UniProt Q9P032).
In assay [9] the target is NDUFS2 (UniProt O75306).
In assay [10] the target is NIP7 (UniProt Q9Y221).
Assay [11] has as its target NMI (UniProt Q13287).
Assay [12] concerns the target NOC4L (UniProt Q9BVI4).
The target of assay [13] is NOL7 (UniProt Q9UMY1).
Assay [14] addresses NPM1 (UniProt P06748).
In assay [15] the target is NUDT5 (UniProt Q9UKK9).
Assay [16] deals with NUP160 (UniProt Q12769).
The target in assay [17] is RAE1 (UniProt P78406).
Assay [18] concerns the target NUP50 (UniProt Q9UKX7).
For assay [19], the target named is NUP62 (UniProt P37198).
Sequence of NUP62 (P37198 whole entry): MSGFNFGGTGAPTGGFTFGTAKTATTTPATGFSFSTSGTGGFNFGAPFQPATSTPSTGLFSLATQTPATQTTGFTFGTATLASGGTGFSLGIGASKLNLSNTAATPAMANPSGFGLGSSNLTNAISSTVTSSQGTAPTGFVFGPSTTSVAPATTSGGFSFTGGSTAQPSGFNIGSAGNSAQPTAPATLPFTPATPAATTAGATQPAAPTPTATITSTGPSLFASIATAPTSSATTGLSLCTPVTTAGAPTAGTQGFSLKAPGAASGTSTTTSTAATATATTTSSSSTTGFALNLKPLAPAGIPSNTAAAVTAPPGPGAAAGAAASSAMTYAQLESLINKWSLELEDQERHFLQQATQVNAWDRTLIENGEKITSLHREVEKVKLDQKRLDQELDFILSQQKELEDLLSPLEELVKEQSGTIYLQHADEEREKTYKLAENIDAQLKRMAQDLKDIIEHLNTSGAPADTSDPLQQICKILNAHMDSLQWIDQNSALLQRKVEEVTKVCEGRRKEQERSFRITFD
Assay [20] addresses NUP85 (UniProt Q9BW27).
For assay [21], the target named is NUP88 (UniProt Q99567).
Assay [22] addresses OSBPL11 (UniProt Q9BXB4).
Assay [23] addresses PAFAH1B2 (UniProt P68402).
Assay [24] deals with PAM16 (UniProt Q9Y3D7).
The target of assay [25] is PAXBP1 (UniProt Q9Y5B6).
Assay [26] concerns the target PDE4DIP (UniProt Q5VU43).
The target of assay [27] is PELP1 (UniProt Q8IZL8).
Assay [28] addresses PFKP (UniProt Q01813).
Assay [29] concerns the target PHC2 (UniProt Q8IXK0).
For assay [30], the target named is PNN (UniProt Q9H307).
Assay [31] addresses PNO1 (UniProt Q9NRX1).
The target in assay [32] is RPL23A (UniProt P62750).
Assay [33] deals with PRPF31 (UniProt Q8WWY3).
The target in assay [34] is PSME2 (UniProt Q9UL46).
Assay [35] deals with PUF60 (UniProt Q9UHX1).
For assay [36], the target named is RAD50 (UniProt Q92878).
Sequence of RAD50 (Q92878 whole entry): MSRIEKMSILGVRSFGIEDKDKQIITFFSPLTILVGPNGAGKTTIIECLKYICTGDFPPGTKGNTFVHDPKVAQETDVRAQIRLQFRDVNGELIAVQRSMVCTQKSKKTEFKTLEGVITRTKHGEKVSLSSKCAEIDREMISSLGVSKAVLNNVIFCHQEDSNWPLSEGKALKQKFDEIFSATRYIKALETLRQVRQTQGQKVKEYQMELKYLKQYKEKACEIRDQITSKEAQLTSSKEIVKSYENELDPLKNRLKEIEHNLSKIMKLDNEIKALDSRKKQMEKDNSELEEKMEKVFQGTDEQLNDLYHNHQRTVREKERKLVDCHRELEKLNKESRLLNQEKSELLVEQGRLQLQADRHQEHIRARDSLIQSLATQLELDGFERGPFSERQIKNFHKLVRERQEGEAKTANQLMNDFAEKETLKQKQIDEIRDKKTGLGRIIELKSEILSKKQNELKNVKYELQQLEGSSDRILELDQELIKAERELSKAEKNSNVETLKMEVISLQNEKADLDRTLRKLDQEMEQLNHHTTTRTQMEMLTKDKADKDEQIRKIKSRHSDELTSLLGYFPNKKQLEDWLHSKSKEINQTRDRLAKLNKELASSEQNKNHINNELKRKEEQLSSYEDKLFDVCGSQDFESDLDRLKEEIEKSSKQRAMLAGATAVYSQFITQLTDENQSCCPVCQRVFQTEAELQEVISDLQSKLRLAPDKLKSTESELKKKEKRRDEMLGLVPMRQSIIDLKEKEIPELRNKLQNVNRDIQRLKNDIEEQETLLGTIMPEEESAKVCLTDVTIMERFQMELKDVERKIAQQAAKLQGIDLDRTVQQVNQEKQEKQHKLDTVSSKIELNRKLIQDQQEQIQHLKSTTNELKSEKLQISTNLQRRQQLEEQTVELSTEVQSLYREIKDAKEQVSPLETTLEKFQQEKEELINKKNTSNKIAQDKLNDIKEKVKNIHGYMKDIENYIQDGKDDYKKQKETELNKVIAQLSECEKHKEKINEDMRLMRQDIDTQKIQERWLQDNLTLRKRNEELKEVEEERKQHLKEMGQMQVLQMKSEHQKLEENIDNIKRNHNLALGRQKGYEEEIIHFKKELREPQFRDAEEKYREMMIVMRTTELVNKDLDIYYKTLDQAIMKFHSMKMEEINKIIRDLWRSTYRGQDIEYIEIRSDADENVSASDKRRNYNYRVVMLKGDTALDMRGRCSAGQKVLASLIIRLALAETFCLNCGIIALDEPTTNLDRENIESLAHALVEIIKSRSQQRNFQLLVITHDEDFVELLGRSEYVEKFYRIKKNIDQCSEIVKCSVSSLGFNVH
The target in assay [37] is RAN (UniProt P62826).
In assay [38] the target is RNF20 (UniProt Q5VTR2).
For assay [39], the target named is RPF1 (UniProt Q9H9Y2).
Sequence of RPF1 (Q9H9Y2 whole entry): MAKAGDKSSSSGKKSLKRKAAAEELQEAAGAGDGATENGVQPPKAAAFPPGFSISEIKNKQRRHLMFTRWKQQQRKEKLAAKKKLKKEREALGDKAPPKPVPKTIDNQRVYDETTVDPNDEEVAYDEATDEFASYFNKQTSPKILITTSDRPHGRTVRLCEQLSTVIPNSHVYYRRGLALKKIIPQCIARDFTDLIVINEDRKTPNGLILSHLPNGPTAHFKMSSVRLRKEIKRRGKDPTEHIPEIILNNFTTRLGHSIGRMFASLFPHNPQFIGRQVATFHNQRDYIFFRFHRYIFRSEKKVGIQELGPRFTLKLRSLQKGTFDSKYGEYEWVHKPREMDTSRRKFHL
In assay [40] the target is RPLP2 (UniProt P05387).
Sequence of RPLP2 (P05387 whole entry): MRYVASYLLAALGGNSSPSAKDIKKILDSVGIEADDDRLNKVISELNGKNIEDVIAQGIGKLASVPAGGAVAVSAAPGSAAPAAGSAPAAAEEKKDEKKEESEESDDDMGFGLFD
In assay [41] the target is RREB1 (UniProt Q92766).
Assay [42] deals with SIN3A (UniProt Q96ST3).
Assay [43] deals with RSL24D1 (UniProt Q9UHA3).
Assay [44] has as its target RTCB (UniProt Q9Y3I0).
Assay [45] deals with RUVBL2 (UniProt Q9Y230).
The target of assay [46] is RWDD1 (UniProt Q9H446).
Assay [47] has as its target SDHA (UniProt P31040).
For assay [48], the target named is SEH1L (UniProt Q96EE3).
In assay [49] the target is SEPTIN11 (UniProt Q9NVA2).
Assay [50] has as its target SEPTIN2 (UniProt Q15019).
Assay [51] has as its target SERBP1 (UniProt Q8NC51).

Sequence of NDUFS7, O75251 (O75251 whole entry): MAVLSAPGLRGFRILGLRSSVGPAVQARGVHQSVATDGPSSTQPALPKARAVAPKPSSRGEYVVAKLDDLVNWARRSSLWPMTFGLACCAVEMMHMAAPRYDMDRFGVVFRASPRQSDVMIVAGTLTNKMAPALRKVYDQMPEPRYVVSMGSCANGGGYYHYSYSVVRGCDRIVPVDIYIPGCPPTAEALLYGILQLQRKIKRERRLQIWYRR
Sequence of NUP98, P52948 (P52948 whole entry): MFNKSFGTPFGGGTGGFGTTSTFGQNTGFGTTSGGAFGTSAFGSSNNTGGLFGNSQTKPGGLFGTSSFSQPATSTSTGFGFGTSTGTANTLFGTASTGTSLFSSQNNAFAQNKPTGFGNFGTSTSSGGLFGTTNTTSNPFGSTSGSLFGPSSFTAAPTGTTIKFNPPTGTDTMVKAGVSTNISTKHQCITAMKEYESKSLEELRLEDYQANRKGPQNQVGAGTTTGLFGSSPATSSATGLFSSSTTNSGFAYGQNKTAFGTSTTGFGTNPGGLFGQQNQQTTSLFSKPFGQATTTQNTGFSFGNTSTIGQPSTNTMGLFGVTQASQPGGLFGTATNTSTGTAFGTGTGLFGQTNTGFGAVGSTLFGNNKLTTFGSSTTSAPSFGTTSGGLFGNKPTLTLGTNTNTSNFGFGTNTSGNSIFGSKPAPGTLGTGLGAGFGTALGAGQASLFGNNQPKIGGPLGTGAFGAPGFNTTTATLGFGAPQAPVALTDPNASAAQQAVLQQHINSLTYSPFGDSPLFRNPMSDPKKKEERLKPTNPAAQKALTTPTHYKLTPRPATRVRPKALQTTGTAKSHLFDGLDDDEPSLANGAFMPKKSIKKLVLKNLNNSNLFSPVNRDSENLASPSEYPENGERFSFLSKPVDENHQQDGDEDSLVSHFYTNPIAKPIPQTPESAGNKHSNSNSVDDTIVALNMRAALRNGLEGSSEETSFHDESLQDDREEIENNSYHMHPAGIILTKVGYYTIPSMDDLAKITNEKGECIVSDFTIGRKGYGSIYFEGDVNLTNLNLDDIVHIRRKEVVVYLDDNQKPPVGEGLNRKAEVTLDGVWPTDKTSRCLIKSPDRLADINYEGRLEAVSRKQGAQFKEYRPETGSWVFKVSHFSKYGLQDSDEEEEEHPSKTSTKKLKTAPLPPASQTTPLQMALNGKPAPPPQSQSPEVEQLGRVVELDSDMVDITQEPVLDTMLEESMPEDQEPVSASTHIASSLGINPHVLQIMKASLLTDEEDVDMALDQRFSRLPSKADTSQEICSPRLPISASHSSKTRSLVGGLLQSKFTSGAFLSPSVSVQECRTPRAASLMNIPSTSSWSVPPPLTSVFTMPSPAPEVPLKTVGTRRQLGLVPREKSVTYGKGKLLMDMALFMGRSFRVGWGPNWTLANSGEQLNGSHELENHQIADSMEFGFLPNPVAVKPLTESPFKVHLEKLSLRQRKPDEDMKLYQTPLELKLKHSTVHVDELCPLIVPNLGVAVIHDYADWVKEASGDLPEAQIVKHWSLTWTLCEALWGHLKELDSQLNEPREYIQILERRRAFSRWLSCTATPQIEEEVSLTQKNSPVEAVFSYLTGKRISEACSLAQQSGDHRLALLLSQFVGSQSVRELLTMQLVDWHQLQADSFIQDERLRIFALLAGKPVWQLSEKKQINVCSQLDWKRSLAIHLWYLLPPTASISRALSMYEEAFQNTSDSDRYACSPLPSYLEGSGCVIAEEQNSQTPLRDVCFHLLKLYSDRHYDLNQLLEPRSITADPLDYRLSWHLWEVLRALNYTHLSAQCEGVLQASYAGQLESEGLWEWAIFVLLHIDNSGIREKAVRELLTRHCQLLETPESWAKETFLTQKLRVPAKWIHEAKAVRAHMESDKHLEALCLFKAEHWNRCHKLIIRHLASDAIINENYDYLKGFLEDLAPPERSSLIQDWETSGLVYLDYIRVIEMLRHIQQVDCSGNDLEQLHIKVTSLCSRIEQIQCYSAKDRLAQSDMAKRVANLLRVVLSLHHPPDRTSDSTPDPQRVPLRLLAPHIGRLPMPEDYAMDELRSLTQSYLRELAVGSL
Sequence of HDAC1, Q13547 (Q13547 whole entry): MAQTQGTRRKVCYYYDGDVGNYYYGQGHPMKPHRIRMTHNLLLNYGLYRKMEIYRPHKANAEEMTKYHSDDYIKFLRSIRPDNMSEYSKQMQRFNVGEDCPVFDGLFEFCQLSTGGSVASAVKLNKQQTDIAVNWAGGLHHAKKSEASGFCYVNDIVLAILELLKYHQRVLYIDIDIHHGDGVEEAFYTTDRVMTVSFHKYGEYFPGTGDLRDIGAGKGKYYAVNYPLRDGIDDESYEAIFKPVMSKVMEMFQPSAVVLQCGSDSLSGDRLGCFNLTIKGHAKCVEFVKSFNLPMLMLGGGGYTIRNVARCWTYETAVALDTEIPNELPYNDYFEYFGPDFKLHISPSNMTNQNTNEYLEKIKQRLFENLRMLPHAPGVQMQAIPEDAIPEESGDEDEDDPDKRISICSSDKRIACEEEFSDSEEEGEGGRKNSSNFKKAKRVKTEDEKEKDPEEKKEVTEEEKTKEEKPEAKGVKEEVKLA
Sequence of NUP62, P37198 (P37198 whole entry): as the sequence (P37198 whole entry) above
Sequence of NDUFS4, O43181 (O43181 whole entry): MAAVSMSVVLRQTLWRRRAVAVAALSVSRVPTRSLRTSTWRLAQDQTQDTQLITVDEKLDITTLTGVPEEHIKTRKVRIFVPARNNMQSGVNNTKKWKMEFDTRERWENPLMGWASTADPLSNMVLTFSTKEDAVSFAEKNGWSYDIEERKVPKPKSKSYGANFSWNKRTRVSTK

As to TPR, P12270, the cross-linked residues entry in assay [1] is “K854 - K1614”.

Regarding H1-2, P16403, the cross-linked residues entry in [2] is recorded as “K140 - K1390”. Regarding NAP1L1, P55209, the cross-linked residues result in assay [3] is recorded as “K87 - K105”. SMC2, O95347: in [4], the cross-linked residues entry is recorded as “K1014 - K78”. Regarding NCBP2, P52298, in assay [5], the cross-linked residues entry was “K68 - K607”. In the case of NDUFA10, O95299, the cross-linked residues result in assay [6] is listed as “K80 - K30”. With NDUFS4, O43181, in assay [7], the cross-linked residues result is “K73 - K116”. Consider NDUFS7, O75251, for which the cross-linked residues result is recorded as “K55 - K107” in [8] and “K136 - K78” in assay [9]. In the case of NOP2, P46087, the cross-linked residues result in [10] was “K423 - K72”. As to IFI35, P80217, the cross-linked residues entry in [11] was “K47 - K254”. In the case of NOP14, P78316, in assay [12], the cross-linked residues result was “K535 - K342”. As to UTP15, Q8TED0, the cross-linked residues result in assay [13] was “K416 - K210”. Consider NPM3, O75607, for which, in assay [14], the cross-linked residues entry was “K125 - K27”.

Regarding PYCR2, Q96C36, the cross-linked residues entry in [15] is given as “K47 - K210”. NUP98, P52948: the cross-linked residues entry in [16] was “K1749 - K1096”; in assay [17], “K175 - K252”.

Consider CSE1L, P55060, for which the cross-linked residues result in [18] is “K726 - K62”. Turning to NUP214, P35658, the cross-linked residues entry in assay [19] is “K755 - K371”. Turning to SEH1L, Q96EE3, the cross-linked residues entry in assay [20] is given as “K314 - K59”. Turning to NUP62, P37198, in [21], the cross-linked residues entry is reported as “K415 - K642”.

PPA1, Q15181: in [22], the cross-linked residues entry is given as “K238 - K660”.

As to PAFAH1B1, P43034, in assay [23], the cross-linked residues result is “K147 - K145”. With DNAJC19, Q96DA6, the cross-linked residues entry in assay [24] is “K93 - K82”. On to TFIP11, Q9UBB9, for which the cross-linked residues entry in [25] was “K267 - K682”. As for IMMT, Q16891, the cross-linked residues entry in assay [26] is “K343 - K1022”. NOL9, Q5SY16: the cross-linked residues result in assay [27] was “K670 - K216”.

Take PFKM, P08237: in [28], the cross-linked residues result is reported as “K476 - K736”. As to RING1, Q06587, in [29], the cross-linked residues entry is given as “K297 - K598”.

Take SAP18, O00422: the cross-linked residues entry in assay [30] is on record as “K74 - K109”. For the substance NPM1, P06748, the values for the cross-linked residues entry in [31] and in [32] were “K267 - K77” and “K141 - K30”, respectively.

For SNU13, P55769, the cross-linked residues entry in assay [33] is “K86 - K315”. In the case of PSME1, Q06323, the cross-linked residues entry in assay [34] is “K190 - K180”. Regarding SRSF11, Q05519, the cross-linked residues result in [35] is “K58 - K69”. For the substance ACTR1B, P42025, in assay [36], the cross-linked residues result is “K324 - K651”. Still for that read-out and setting: with MRE11, P49959 the entry was “K393 - K1190”. Take XPO1, O14980: the cross-linked residues result in assay [37] is “K426 - K159”. Turning to RNF40, O75150, in [38], the cross-linked residues entry is on record as “K862 - K834”. With MAK16, Q9BXY0, the cross-linked residues result in assay [39] was “K164 - K302”. With WDR74, Q6RFH5, the cross-linked residues entry in assay [39] is “K151 - K182”. On to RPLP1, P05386, for which the cross-linked residues result in assay [40] is “K33 - K25”.

In the case of HDAC1, Q13547, the cross-linked residues entry is listed as “K74 - K259” in assay [41] and “K220 - K552” in [42]. For GTPBP4, Q9BZE4, in assay [43], the cross-linked residues result is “K448 - K88”. For RTRAF, Q9Y224, the cross-linked residues result in assay [44] was “K185 - K492”.

Turning to HAUS3, Q68CZ6, the cross-linked residues entry in assay [45] is listed as “K595 - K177”. In the case of DRG2, P55039, in [46], the cross-linked residues entry is “K311 - K166”. On to SDHB, P21912, for which the cross-linked residues result in assay [47] is “K167 - K167”. For the substance NUP43, Q8NFH3, the cross-linked residues result in assay [48] is “K161 - K96”. Regarding SEPTIN2, Q15019, the cross-linked residues entry in [49] is listed as “K249 - K190”.

On to SEPTIN6, Q14141, for which the cross-linked residues entry in assay [50] is “K191 - K249”. As for RPS12, P25398, the cross-linked residues result in assay [51] was “K116 - K299”.
